From PubChem BioAssay
EP2 mod – EP2 receptor (human) modulation. P43116. EP2-expressing cells, cAMP HTRF FRET, PGE2 co-stimulation. induction, % at 25 µM. actives 0.83% (n = 260,000);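 active = compounds whose cAMP rise, as percent of the full-agonist control response, exceeds 60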;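 note: rat C6 glioma line stably carrying human EP2 under a CMV promoter; the protocol text gives 20 µM as final concentration; 100% = response of wells given 1 µM PGE2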
S1P4 antag – blocks the human S1P4 receptor; O95977; S1P4-expressing cells, antagonist mode, reporter read-out; inhibition, % at 4.98 µM; actives 0.26% (n = 220,000); AID 1510; in the data active = inhibition above about 29%;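 note: 0% = wells stimulated with agonist and 100% = vehicle wells without agonist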
S1P3 antagonist – antagonists of human S1P3 receptor. Q99500. CHO S1P3 NFAT-BLA reporter, FRET fluorescence, antagonist mode. inhibition, % at 4.98 µM. actives 0.27% (n = 170,000). AID 485;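 active = inhibition above the plate cutoff, the mean inhibition of test wells on that plate plus 3 SD, cut at about 28% in these data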;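 note: cells challenged with S1P at its EC80 of 0.8 µM; blue over green emission ratio from cleaved BLA substrate after 4 h stimulation; 0% = S1P-stimulated wells and 100% = unstimulated DMSO-only wells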
S1P4 ag – agonists of human S1P4 receptor; S1P4-expressing cell line, agonist reporter assay; activation, % at 4.98 µM; O95977; actives 0.35% (n = 220,000); in the data active = activation above about 11%;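 note: 0% = DMSO vehicle and 100% = reference agonist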
PGE2 EP2 inh – inhibitors of human EP2 prostaglandin E2 receptor | P43116 | C6 glioma cells expressing human EP2, cAMP TR-FRET; cells stimulated with saturating PGE2 | inhibition, % at 25 µM | actives 0.52% (n = 260,000);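 active = percent inhibition above 40 after rounding to a whole number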;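 note: rat C6 glioma host cells with rolipram phosphodiesterase inhibitor present; the protocol text gives 20 µM as final concentration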
S1P4 ag conf – confirmation of human S1P4 receptor agonists. AID 1523. actives 7% (n = 740). activation, % at 4.98 µM. S1P4 agonist cell-based reporter assay. shares compounds with S1P4 ag; in the data active = activation above about 12%;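 note: 0% = vehicle and 100% = full reference agonist response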
S1P1 ag – activates human S1P1, counter-screen for S1P4 agonists | shares compounds with S1P4 ag | S1P1 agonist cell-based assay, activation | activation, % at 4.98 µM | actives 4% (n = 740) | AID 1563; in the data active = activation above about 21%;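 note: 0% = vehicle wells and 100% = reference agonist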
Target sequence (P21453 whole entry, looked up): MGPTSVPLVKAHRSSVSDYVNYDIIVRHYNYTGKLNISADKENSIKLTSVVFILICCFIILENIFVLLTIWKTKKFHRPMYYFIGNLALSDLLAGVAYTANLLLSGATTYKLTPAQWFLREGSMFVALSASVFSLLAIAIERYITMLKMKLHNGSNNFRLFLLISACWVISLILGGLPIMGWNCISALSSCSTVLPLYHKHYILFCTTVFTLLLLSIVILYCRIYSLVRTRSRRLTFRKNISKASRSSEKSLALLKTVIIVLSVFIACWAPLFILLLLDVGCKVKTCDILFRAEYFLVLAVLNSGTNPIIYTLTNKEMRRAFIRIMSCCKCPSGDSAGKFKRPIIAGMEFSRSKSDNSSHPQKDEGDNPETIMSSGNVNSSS
The depositor's hits bear a star; · = no result given. A selection: hits, their analogues and other compounds. The true share with any hit is near 1.9%.

SMILES	EP2 mod	S1P4 antag	S1P3 antagonist	S1P4 ag	PGE2 EP2 inh	S1P4 ag conf	S1P1 ag
COc1ccc(/C(C)=N/NC(=O)CNC(=O)c2cccs2)cc1OC	-4.1	4.2	-25.7	30.4*	5.9	-1.6	4.2
CCCCNC(=O)C1CC(c2c(Cl)cccc2Cl)=NO1 (centres undefined)	6.9	-18.9	·	13.0*	18.3	-2.1	-1.3
Cc1cc(=O)c2c(O)c(O)ccc2o1	1.1	11.8	-9.2	0.5	10.0	·	·
CCOC(=O)c1sc(-c2ccccc2)cc1NC(=O)Nc1ccccc1	22.7	-0.9	-10.5	24.7*	5.3	-2.4	-4.8
CCCNC(=O)Cn1nc([N+](=O)[O-])c([N+](=O)[O-])c1C	12.5	-12.2	0.2	14.5*	7.1	-1.8	3.6
Cc1ccc(S(=O)(=O)c2c(C)cc(C)nc2Cl)cc1	-7.5	-20.0	·	0.0	16.0	·	·
CCCC(=O)N(CCC)c1nnc(-c2cc(OC)c(OC)c(OC)c2)s1	-32.2	·	·	·	4.7	·	·
CCOC(=O)c1c(-c2ccc(OC)cc2)csc1NC(=O)CCN1CCOCC1	56.2	-20.1	17.1	1.3	6.6	·	·
COc1ccc(Cl)cc1C(=O)CSc1nnc(-c2ccco2)n1C	-2.7	·	·	·	5.7	·	·
CC(C)C[C@H](NC(=O)c1nc[nH]c1C(=O)NCc1ccccc1)C(=O)OCc1ccccc1	11.1	-21.0	-11.1	20.5*	5.7	25.9*	0.0
COc1ccc(CCN2C(=O)C(O)=C(C(=O)c3ccco3)C2c2ccc(O)cc2)cc1OC (centres undefined)	19.4	·	·	·	12.9	·	·
Clc1ccc(N2N=C(c3cccs3)CC2c2ccco2)cc1 (centres undefined)	34.3	-3.6	·	14.1*	9.8	18.9*	55.2*
CS(=O)(=O)N1CCSC1c1ccc(Cl)cc1Cl (centres undefined)	-4.0	·	·	·	7.2	·	·
Cc1nnc(SCCn2c(N3CCN(C)CC3)nc3c2c(=O)n(C)c(=O)n3C)s1	30.4	-6.6	-0.6	45.0*	1.6	0.0	8.6
CCOC(=O)C1=C(C)N(C)C(=S)NC1c1ccccc1Cl (centres undefined)	19.5	-0.4	·	1.5	4.3	·	·
CCc1cccc(Nc2cc(C)nc3ncnn23)c1	39.6	-0.2	9.9	156.3*	5.0	-3.2	-4.1
O=c1cc(CSc2nnc(Nc3ccccc3F)s2)nc2sccn12	-29.6	0.2	3.5	55.4*	2.7	-2.3	-1.3
CC(=O)Nc1nc(C(=O)Nc2c(C)n[nH]c2C)cs1	1.7	-23.1	-4.2	14.1*	6.3	-1.6	2.1
Cc1ccc(-c2nsc3c(=O)n(-c4c(C)n[nH]c4C)cnc23)cc1	-109.4	·	·	·	7.4	·	·
Cc1cc(CN2CCC(C)CC2)cc(C)c1O	-17.5	·	·	·	20.9	·	·
CCOC(=O)C1CCN(c2ncnc3c2oc2ccc(Cl)cc23)CC1	-33.5	-1.4	-6.3	186.9*	14.6	-2.3	-1.3
C=CCn1c2cc(C)sc2c2cnn(CC(=O)N3CCCC3)c(=O)c21	-19.9	·	·	·	·	·	·
CC(C)c1ccc(/C=C2\C(=O)N(CCN3CCOCC3)C(=S)N2C)cc1	-16.3	4.1	1.4	43.4*	8.5	-1.5	-3.8
C/C(=N\NC(=O)CC#N)c1cc2ccc(O)cc2oc1=O	26.4	-54.4	-46.4	56.8*	9.3	-1.4	-1.0
COc1ccccc1C(NC(=O)C1CCC(OC)CC1)c1nccn1C (centres undefined)	1.2	·	·	·	·	·	·
SMILES	EP2 mod	S1P4 antag	S1P3 antagonist	S1P4 ag	PGE2 EP2 inh	S1P4 ag conf	S1P1 ag
COc1cccc(-c2nnc(SCC(N)=O)n2C)c1	-9.0	·	·	·	6.8	·	·
OC(CN1CCC2(CC1)CC(O)c1ccc3ccccc3c1O2)c1ccc(F)cc1 (centres undefined)	-100.2	·	·	·	8.6	·	·
COc1ccc(C(=O)Nc2nc(N)n(-c3ccccc3)n2)cc1	5.0	-11.2	-24.4	41.7*	5.5	-3.0	-8.6
COCCNC(=S)Nc1ccc2nsnc2c1	-40.4	-8.7	-20.6	11.7*	22.7	-1.9	-6.5
NC(=O)CS(=O)(=O)c1ccc(Cl)cc1	0.5	-10.1	1.9	25.0*	2.9	-1.7	-3.0
c1ccc(Cn2nc(-c3ccccc3)nc2-c2ccccc2)cc1	44.7	2.0	4.5	-2.2	4.9	·	·
Cc1nn(C)c(C)c1NC(=O)Cn1nc2c3ccccc3nc(C3CC3)n2c1=O	-7.3	·	·	·	10.8	·	·
COc1ccc(N2C(=O)c3ccccc3S2(=O)=O)cc1	-10.7	8.3	-8.7	0.2	8.8	·	·
COc1cc(/C=C2\NC(=S)N(C)C2=O)ccc1O	-8.6	-3.6	-0.6	-2.1	6.7	·	·
COC(=O)c1sccc1NC(=S)N1CCN(c2cccc(C)c2C)CC1	37.8	-11.2	1.2	22.6*	11.3	-2.1	3.8
CC1=CC(C)(C)[N+](C)=CN1c1ccccc1	18.6	-7.5	-6.8	32.7*	11.6	-1.5	4.1
COc1ccc(S(=O)(=O)N2CCSC2)cc1C	6.0	-21.9	-5.2	2.3	7.7	·	·
C=CCN1C(=O)/C(=c2\sc3nc(=O)c(Cc4ccccc4)nn3c2=O)c2ccccc21	10.5	-6.7	-4.1	27.3*	24.9	-1.4	0.8
Cc1cc2c(s1)c1cn[nH]c(=O)c1n2Cc1ccc(F)cc1	-19.6	·	·	·	·	·	·
Cc1ccc2c(c1)N(Cc1ccc3c(c1)OCO3)C(=O)C(C)O2 (centres undefined)	58.7	-16.9	-13.3	0.9	2.1	·	·
CS(=O)(=O)N(CCc1ccccc1)CC(=O)N1CCCC1	2.3	1.6	3.0	21.1*	6.5	-1.7	-3.8
CCCN(CCC)c1ccc(/C=C/c2ccc3cc(OCC)ccc3n2)cc1	-9.3	-9.9	1.7	16.6*	12.1	29.8*	47.5*
CCOC(=O)Cc1nnc2c(Nc3ccccc3F)nc3nonc3n12	-11.6	-20.6	8.9	38.0*	7.2	-1.5	4.4
COc1ccc(NC(=O)CSc2nc(N)c3cc4c(nc3n2)CCCC4)cc1	11.1	-20.8	-4.3	11.0*	8.9	-1.9	-6.2
COc1ccc(SCC(=O)Nc2ccccc2Cl)cc1	1.7	-3.9	-8.0	113.7*	6.4	-1.2	-5.4
Cc1ccc(NCCC(=O)c2cccs2)cc1	-13.5	1.0	-17.2	-1.2	4.2	·	·
O=C1c2cccc3cccc(c23)C(=O)N1c1ccc2c(=O)nc3c4cccc5cccc(c(=O)n3c2c1)c54	-5.6	·	·	·	10.8	·	·
CC(C)N=c1scc(-c2ccco2)n1/N=C/c1ccc(O)c(O)c1	0.5	-24.6	·	11.9*	8.2	22.2*	55.2*
CCCCNC(=O)CC1S/C(=N/N=C/c2ccc(OC)cc2)NC1=O (centres undefined)	-2.5	-4.5	-14.2	12.2*	3.5	-2.4	2.9
Cc1ccc(/C=C/C(=O)O)cc1S(=O)(=O)N(CCO)CCO	11.9	16.7	-9.1	36.6*	16.7	-1.1	-8.3
CCn1cc(CNC(=O)/C=C/c2cnn(C)c2)c(C)n1	15.9	-13.5	-28.6	35.6*	11.4	-2.7	1.0
